Shown are actives, neighbours in structure and some others; about 13% of the full set was active somewhere.
FMDV antiviral – blocks foot and mouth disease virus | hit rate 1.2% among 410,000 | Potency, µM (titrated, usually from 57.9 µM), for the others: top-dose activity change, negative = inhibition, usual class: inhibitors | FMDV antiviral cell-based qHTS; calls by dose curve; tested in HEK293T cells; further: read-out not given here; potency means the concentration at half of the fitted maximal effect; on the % scale 0 is the no-effect control and ±100 the full control effect; nearly all actives have a fitted effect of over 45% in size
Shiga toxin inh – inhibitors of Shiga toxin in Vero cells. Vero cells, Shiga toxin protein synthesis inhibition reporter. inhibition, % at 38.7 µM. hit rate 9.2% among 290,000. AID 2315; in the data active means inhibition mostly above about 28%, no sharp cut-off; inactive means mostly below about 43%; further: 0% is about no effect
HCV inhibitor – blocks hepatitis C virus; Potency, µM (doses to about 41.8 µM), without a hit: top-dose activity change, negative = inhibition, hits mostly inhibitors; hit rate 3.4% among 340,000; Huh7.5.1 HCVcc-Cre infection, luciferase reporter, 44 h; active means well fitted inhibition curve with a large enough effect; inconclusive means small, poorly fitted or top-dose-only effect, or another doubt; inactive means no such curve, though single readings can be large or run the other way; further: potency means the concentration at half of the fitted maximal effect; on the % scale 0 is the no-effect control and ±100 the full control effect
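Antiviral activity was scored by luciferase reporter output from cells infected with HCVcc-Cre (~0.5 moi) in presence of compound, 44 h infection period, cells seeded 1,000/well 4 h prior.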
Lassa entry inh – blocks Lassa virus binding to or entry into cells | AID 540256 | Lassa virus pseudotype entry inhibition, cell reporter | Potency, µM (titrated, usually from 37.9 µM), without a hit: at the highest dose activity change, negative = inhibition, hits mostly inhibitors | hit rate 1.2% among 300,000; calls by dose curve; tested in HEK293 cells; further: potency means the concentration at half of the fitted maximal effect; on the % scale 0 is the no-effect control and ±100 the full control effect; nearly all actives have a fitted effect of over 50% in size
MARV entry inh – blocks Marburg virus binding to or entry into cells | Marburg virus pseudotyped entry inhibition, cell reporter | Potency, µM (top dose mostly 37.8 µM), inactives show at the top dose activity change, negative = inhibition, most hits filed as inhibitors | hit rate 1.8% among 300,000; calls by dose curve; tested in HEK293 cells; further: potency means the concentration at half of the fitted maximal effect; on the % scale 0 is the no-effect control and ±100 the full control effect
CHX counter – counter-screen for Shiga toxin inhibitors: cycloheximide protein synthesis inhibition. cell reporter, cycloheximide protein synthesis inhibition counterscreen. AID 2314. max response, %. hit rate 12% among 300,000; in the data active means max response mostly above about 13%, no sharp cut-off; inactive means mostly below about 14%; further: read at 38.3 µM for the half of the compounds with a filed dose; 0% is about no effect
* marks the source's active call; other numbers are inactive results; ? = inconclusive; nt = not tested or not shown; + = active, no number; [ ] = another dose, or the depositor's remark.

SMILES | FMDV antiviral | Shiga toxin inh | HCV inhibitor | Lassa entry inh | MARV entry inh | CHX counter
COC(=O)C1CCN(C(=O)CSc2nnc(-c3ccncc3)o2)CC1 | -13% | -6 | -12% | 6% | -6% | -3
CC(C)c1ccc(NC2CCCN(C(=O)c3ccoc3)C2)cc1 (stereo unspecified) | -6% | 32* | ? | nt | nt | 24
CC(C)NC(=O)C1CCN(Cc2cccc(OCc3ccccc3)c2)CC1 | 0% | nt | nt | nt | nt | nt
CNC(=O)c1cc(S(=O)(=O)N2CC(C)OC(C)C2)ccc1N1CCCCC1 (stereo unspecified) | -18% | -6 | -9% | -2% | -3% | 1
CCN(CC)c1ccc2nc3c4ccccc4c(=O)cc-3oc2c1 | ? | 65* | 11% | nt | nt | 52*
Cc1cc(C)n(CC(C)NC(=O)c2cc(COc3ccc(F)c(F)c3)on2)n1 (stereo unspecified) | 49% | 28* | -30% | nt | nt | 19*
Cc1ccccc1N=Nc1c(C)[nH]n(C(N)=S)c1=O | 10% | 67* | 25% | 18% | -1% | 20*
CN1CCN(Cc2ccc(OCc3ccccc3)cc2)CC1 | 29% | 94* | 5.6µM* | ? | ? | 27*
COc1cc2c(C(F)(F)F)c(-c3ccsc3)oc(=O)c2cc1OC | 0% | nt | 5% | nt | nt | nt
Cc1sc(NC(=O)CSc2nnc(CCNC(=O)c3cccs3)n2C)nc1-c1ccccc1 | 0% | -5 | ? | -13% | ? | 0
CS(=O)(=O)N(CC(=O)Nc1ccccc1C(=O)N1CCOCC1)c1ccccc1 | -20% | 8 | 4% | 2% | 3% | -4
Cc1cc(N/N=C/c2ccc(O)cc2O)c2ccccc2n1 | -5% | 22 | ? | nt | nt | 5
Cc1ccccc1-c1ccc(/C=C2/SC(N3CCOCC3)=NC2=O)o1 | -20% | 13 | ? | 13µM* | ? | -2
CC(C)OC(=O)NC(C)(C)COC(=O)Nc1cccc(Cl)c1 | -17% | -2 | ? | 6% | -4% | 14*
O=C(Cc1ccc(F)cc1)Nc1ccc(F)c([N+](=O)[O-])c1 | 1% | -13 | 6% | -8% | 12%[46.1 µM] | -1
O=C(Nc1nc(=O)[nH]s1)c1ccccc1 | 10% | 2 | 18% | 1% | -10%[46.1 µM] | 7
CC(=O)Nc1ccc(OCC(=O)NCc2ccc3c(c2)OCO3)cc1 | 12% | 2 | 1% | 7% | 4% | 5
Cn1c(=O)c(C(=O)CN2CCc3ccccc32)c(N)n(Cc2ccccc2)c1=O | -20% | -10 | -28% | ? | -3% | -1
O=C(Nc1ccc(Cl)cc1)c1cc2c(Cl)nc3ccccc3c2s1 | -8% | nt | nt | -5%[46.1 µM] | 0%[46.1 µM] | nt
C/C(=N\NC(=O)c1ccccn1)c1ccc(Cl)cc1 | 23% | 53* | -10% | ? | ? | 33*
O=S(=O)(Nc1cccc(-c2ccc(N3CCOCC3)nn2)c1)c1cc(C(F)(F)F)ccc1Cl | 84% | nt | nt | 0%[46.1 µM] | nt | nt
COc1ccc(-c2cc3ccc(OC)cc3cn2)cc1 | -50% | nt | -6% | nt | nt | nt
O=C(CCl)N1CCN(S(=O)(=O)c2ccc3ccccc3c2)CC1 | 25µM* | -3 | ? | ? | ? | -3
CCC(C)C(=O)Nc1nccs1 (stereo unspecified) | -18% | 37 | 1% | 9% | -1%[46.1 µM] | 16*
Cc1cccc(C)c1NC(=O)C1(C)CSCC(=O)N1CCc1ccc(O)cc1 (stereo unspecified) | -1% | nt | nt | nt | nt | nt
SMILES | FMDV antiviral | Shiga toxin inh | HCV inhibitor | Lassa entry inh | MARV entry inh | CHX counter
CC(=O)Nc1ccc(Nc2cc(N3CCOCC3)c3nonc3c2[N+](=O)[O-])cc1 | ? | -10 | -4% | ? | -29%[46.1 µM] | -1
CCOC(=O)C1CCCN(C(=O)c2ccc(Cn3c(=S)[nH]c4cc(C(=O)OC)ccc4c3=O)cc2)C1 (stereo unspecified) | -26% | 43 | ? | -20% | ? | 14
Cc1cccc(C(=O)N2CCCCCC2)c1 | 15% | -7 | 10% | 6% | 22% | -1
O=C1/C(=C/c2ccc(O)cc2)SC(=S)N1CC1CCCO1 (stereo unspecified) | 83% | 40* | -5% | 8%[46.1 µM] | 11%[46.1 µM] | 36*
COc1ccc(OC)c2sc(NC(=O)C3=COCCO3)nc12 | -20% | 29 | 11µM* | nt | nt | -1
Cc1cccc(NC(=O)CN2C(=O)N/C(=C/c3ccc(-c4cccc(C(=O)O)c4C)o3)C2=O)c1 | 1% | 45* | 10% | 3%[46.1 µM] | -1%[46.1 µM] | 27*
O=C(CN1CCC(C(=O)c2ccc(Cl)cc2)CC1)Nc1ccc2c(c1)OCCO2 | ? | 30 | ? | ? | ? | 17*
CCOc1ccc(NC(=S)Nc2cccc3cnccc23)cc1 | -12% | 11 | ? | -6% | -1% | 14*

High-throughput results as filed in PubChem BioAssay.
